Some test systems named below: SR leukemia; RPMI-8226 leukemia; OVCAR-8 ovarian; OVCAR-5 ovarian; OVCAR-4 ovarian; SK-OV-3 ovarian; IGROV1 ovarian; HS 578T breast; NCI/ADR-RES ovarian; T-47D breast; BT-549 breast; MDA-MB-435 melanoma; SW-620 colon; MCF7 breast; HCT-116 colon; HCC-2998 colon; KM12 colon; OVCAR-3 ovarian.
Holding throughout (test): NCI-60 one-dose screen, 48 h (100 = growth as untreated, 0 = no growth, -100 = all killed)
Settings in all cases: 10 µM unless noted

Compounds without any hit were thinned out: in the full panel of roughly 83,000, 20% have a hit.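 Testing used 96-well plates and a 48-hour single-concentration exposure. Example: -40 means 40% of the starting cells died.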 Unmarked numbers belong to inactive results. Calls of active or inactive are those of the source. The calls were made as follows: active = growth percent below 10; inactive = the rest.

Regarding `Cc1nc2ncccc2nc1Nc1ccc(S(=O)(=O)Nc2cncs2)cc1`, the growth is 102% in the assay on SR leukemia; 88.4% in the assay with RPMI-8226 leukemia; 103% with OVCAR-8 ovarian; 96.4% in the assay with OVCAR-5 ovarian; 98.6% in the assay with OVCAR-4 ovarian; 86.2% in the assay with SK-OV-3 ovarian. Further, the growth was 51% in the assay with IGROV1 ovarian; 92.8% in the assay with HS 578T breast; 98% in the assay on NCI/ADR-RES ovarian; 82.7% in the assay on T-47D breast; 83% in the assay on BT-549 breast; 114% in the assay with MDA-MB-435 melanoma. Also, the growth in the assay on SW-620 colon was 102%; in the assay with MCF7 breast, 82.2%; in the assay with HCT-116 colon, 97.5%; with HCC-2998 colon, 95.1%; with KM12 colon it was 97.7%.
For `COc1ccc2c(c1)[nH]c(=O)c1c3cccc(F)c3cn21`, the growth is 39.9% with SR leukemia; -49.8% (active) with RPMI-8226 leukemia; 27.4% in the assay on OVCAR-8 ovarian; 47.9% in the assay with OVCAR-5 ovarian; 47.8% in the assay with OVCAR-4 ovarian; 42.3% with SK-OV-3 ovarian. For the same compound, the growth was 6.16% (active) with IGROV1 ovarian; 63.9% in the assay with T-47D breast; 42.8% with BT-549 breast; -51.9% (active) with MDA-MB-435 melanoma; 27.2% with SW-620 colon; 22.3% in the assay with MCF7 breast. Further, the results for the growth in the assay with HCT-116 colon and in the assay on KM12 colon were 24.6% and 8.44% (active), respectively.
`CCN(CC)CCOC(=O)C(c1ccccc1)(c1ccccc1)C(C)C`: the growth was 84% with SR leukemia; 96% in the assay on RPMI-8226 leukemia; 87% with OVCAR-8 ovarian; 87.2% with OVCAR-5 ovarian; 94.8% in the assay on OVCAR-4 ovarian; 81.9% with SK-OV-3 ovarian. Besides, the growth was 78.2% in the assay on IGROV1 ovarian; 80.5% in the assay on OVCAR-3 ovarian; 79.2% in the assay with NCI/ADR-RES ovarian; 86% in the assay on T-47D breast; 90.8% with MDA-MB-435 melanoma; 97.3% with SW-620 colon. The growth in the assay on HCT-116 colon was 92.2%; in the assay on HCC-2998 colon it was 96.9%; with KM12 colon, 90.7%.
For `CC1CCC(C)N(C)C1` (stereo not given), the growth is 88.1% in the assay on SR leukemia; 89.7% in the assay with RPMI-8226 leukemia; 105% with OVCAR-8 ovarian; 106% in the assay on OVCAR-5 ovarian; 107% in the assay with OVCAR-4 ovarian; 102% with SK-OV-3 ovarian. Also, the growth is 106% with IGROV1 ovarian; 112% with OVCAR-3 ovarian; 108% in the assay with HS 578T breast; 96.9% in the assay with T-47D breast; 87.6% with BT-549 breast; 111% in the assay on MDA-MB-435 melanoma. Also, the growth with SW-620 colon is 113%; in the assay on HCT-116 colon, 97.9%; in the assay with HCC-2998 colon, 85.2%; with KM12 colon, 110%.
As for `COc1ccc2c(c1)[nH]c(=O)c1c3cc(C)c(C)cc3cn21`, the growth with SR leukemia was 31.9%; with RPMI-8226 leukemia, -32.2% (active); in the assay on OVCAR-8 ovarian, -27.5% (active); with OVCAR-5 ovarian, 28.8%; with OVCAR-4 ovarian, 42.4%; with SK-OV-3 ovarian it was 43.3%. Besides, the growth with IGROV1 ovarian was -21.7% (active); in the assay on NCI/ADR-RES ovarian it was 8.27% (active); in the assay on T-47D breast, -24.4% (active); in the assay with BT-549 breast, 0.0621% (active); with MDA-MB-435 melanoma it was -60.8% (active); with SW-620 colon, -52.8% (active). The growth in the assay on MCF7 breast is 3.58% (active); in the assay with HCT-116 colon it was -35.9% (active); in the assay on HCC-2998 colon, 15.7%; in the assay with KM12 colon, -87.7% (active).
With `CCOC(=O)c1ccc2c(c1)nc(-c1ccc(OCc3ccccc3)c(OC)c1)n2-c1cc(C(C)(C)C)[nH]n1`, the growth with SR leukemia is 68.9%; in the assay on RPMI-8226 leukemia, 68.8%; with OVCAR-8 ovarian, 99.7%; in the assay with OVCAR-5 ovarian, 88.9%; with OVCAR-4 ovarian, 76.4%; in the assay on SK-OV-3 ovarian, 91.2%. The growth was 83% in the assay on IGROV1 ovarian; 81.8% with OVCAR-3 ovarian; 82.2% in the assay with HS 578T breast; 65.5% in the assay on T-47D breast; 98.6% in the assay with BT-549 breast; 85% in the assay with MDA-MB-435 melanoma. The growth with SW-620 colon is 98%; with HCT-116 colon it was 62.8%; in the assay with HCC-2998 colon, 91%; with KM12 colon, 69.3%.
As for `O=C1Nc2ccc3c(c2/C1=C\c1cc2c(cc1Br)OCO2)OCO3`, the growth is 29.3% with SR leukemia; 14.4% in the assay with RPMI-8226 leukemia; 35% in the assay with OVCAR-8 ovarian; 65.2% in the assay with OVCAR-5 ovarian; -45.5% (active) in the assay on OVCAR-4 ovarian; 2.7% (active) in the assay with SK-OV-3 ovarian. Besides, the growth in the assay on IGROV1 ovarian was -7.11% (active); with HS 578T breast it was -14.5% (active); in the assay on NCI/ADR-RES ovarian, 1.49% (active); in the assay on BT-549 breast, 27.8%; in the assay with MDA-MB-435 melanoma it was -38.7% (active); in the assay on SW-620 colon it was 7.57% (active). Further, the results for the growth in the assay with MCF7 breast, with HCT-116 colon and in the assay on KM12 colon were 4.51% (active), -2.7% (active) and -6.85% (active), respectively.
On to `COc1cc(-c2nc(N=Nc3c(O)[nH]c4ccc(Br)cc34)[nH]c(=O)c2C#N)cc(OC)c1OC`, for which the growth with SR leukemia was 88.2%; in the assay with RPMI-8226 leukemia, 98.2%; in the assay on OVCAR-8 ovarian, 93.5%; in the assay on OVCAR-5 ovarian it was 101%; in the assay on OVCAR-4 ovarian, 101%; in the assay on SK-OV-3 ovarian, 108%. The growth was 101% in the assay with IGROV1 ovarian; 102% in the assay with OVCAR-3 ovarian; 93.8% with HS 578T breast; 90.6% with T-47D breast; 105% in the assay with BT-549 breast; 102% in the assay on MDA-MB-435 melanoma. Also, the growth in the assay with SW-620 colon was 93.4%; with MCF7 breast, 99.7%; with HCT-116 colon, 99.2%; with HCC-2998 colon, 117%; with KM12 colon, 100%.
In the case of `CCCCNC(=O)Oc1ccc(/C(=C(\C)c2ccccc2)c2ccc(OCCN(CC)CC)cc2)cc1`, the growth with SR leukemia was 14.5%; in the assay on RPMI-8226 leukemia, 49.8%; with OVCAR-8 ovarian, 77%; in the assay with OVCAR-5 ovarian, 77.7%; with OVCAR-4 ovarian, 79.7%; in the assay with SK-OV-3 ovarian it was 74.5%. In addition, the growth in the assay with IGROV1 ovarian is 77.2%; in the assay on OVCAR-3 ovarian it was 75.1%; with HS 578T breast, 39.8%; in the assay with T-47D breast, 40.3%; in the assay on BT-549 breast, 72.3%; in the assay on MDA-MB-435 melanoma, 58.7%. The growth was 69.7% in the assay on SW-620 colon; 33.8% in the assay with MCF7 breast; 48.1% with HCT-116 colon; 82.6% in the assay with HCC-2998 colon; 60.6% with KM12 colon.
As to `Cc1nc2ncccc2nc1Nc1ccc(S(=O)(=O)Nc2ccccn2)cc1`, the growth with SR leukemia is 92.2%; with RPMI-8226 leukemia it was 84.5%; in the assay on OVCAR-8 ovarian, 93.6%; in the assay on OVCAR-5 ovarian, 103%; with OVCAR-4 ovarian, 102%; with SK-OV-3 ovarian, 89.1%. The growth in the assay on IGROV1 ovarian is 72.6%; with HS 578T breast, 92.9%; in the assay with NCI/ADR-RES ovarian it was 98.2%; in the assay with T-47D breast it was 91.2%; in the assay on BT-549 breast it was 83.3%; in the assay with MDA-MB-435 melanoma, 109%. Further, the growth in the assay with SW-620 colon is 102%; with MCF7 breast it was 92.7%; with HCT-116 colon, 92%; in the assay with HCC-2998 colon it was 99.5%; in the assay with KM12 colon, 97.8%.

The values are drawn from PubChem BioAssay (NCI).
